Experimental data reported in PubChem BioAssay AID1159580 (chemical genetic matrix, 2015).
Among all 5,500 compounds or so, about 2,000 (36%) were called active. Not shown: some 18% with an inconclusive outcome. Cut-off read from the data, not from the text of the source: active = normalized growth mostly below about 0.91 (no sharp cut-off); inconclusive = no clear call, values can overlap the other calls; inactive = mostly above about 0.92. The list shows a part of the results.

Experiment: chemical genetic growth profiling, strain panel (AID 1159580);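 note: tested at 20 µM; growth read once vehicle control cultures reached saturation at 30 °C; 1 = growth at the plate median or of vehicle wells; lower values mean less growth of the strain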
Details: growth OD

Measured: normalized growth

CCOC(=O)[C@H](CCc1ccccc1)N[C@@H](C)C(=O)N1CCC[C@H]1C(=O)O
inactive: S. cerevisiae deletion strains, locus YJR075W, strain HOC1, active compounds read low 1.01 | S. cerevisiae deletion strains, locus YKL009W, strain mrt4, active compounds read low 1.04 | S. cerevisiae deletion strains, locus YKL068W, active compounds read low 0.998 | S. cerevisiae deletion strains, locus YKL085W, strain MDH1 (second series), active compounds read low 1 | S. cerevisiae deletion strains, locus YKL085W, strain MDH1, active compounds read low 1 | S. cerevisiae deletion strains, locus YKL160W, strain elf1, active compounds read low 0.988 | S. cerevisiae deletion strains, locus YKL190W, strain CNB1, active compounds read low 0.998 | S. cerevisiae deletion strains, locus YKR001C, strain vps1, active compounds read low 1.02 | S. cerevisiae deletion strains, locus YKR026C, strain gcn3, active compounds read low 1 | S. cerevisiae deletion strains, locus YKR091W, strain srl3, active compounds read low 0.994 | S. cerevisiae deletion strains, locus YLL001W, strain dnm1, active compounds read low 0.981 | S. cerevisiae deletion strains, locus YLL026W, active compounds read low 0.989 | S. cerevisiae deletion strains, locus YLL041C, strain sdh2, active compounds read low 1.01 | S. cerevisiae deletion strains, locus YLR027C, strain aat2, active compounds read low 0.985 | S. cerevisiae deletion strains, locus YLR039C, strain RIC1, active compounds read low 1 | S. cerevisiae deletion strains, locus YLR058C, strain SHM2, active compounds read low 1.01 | S. cerevisiae deletion strains, locus YLR102C, strain apc9, active compounds read low 1.02 | S. cerevisiae deletion strains, locus YLR113W, strain HOG1, active compounds read low 1.05 | S. cerevisiae deletion strains, locus YLR221C, strain rsa3, active compounds read low 0.975 | S. cerevisiae deletion strains, locus YLR258W, strain gsy2, active compounds read low 0.992 | S. cerevisiae deletion strains, locus YLR262C, strain YPT6 (second series), active compounds read low 0.998 | S. cerevisiae deletion strains, locus YLR262C, strain YPT6, active compounds read low 1.03 | S. cerevisiae deletion strains, locus YLR268W, strain sec22, active compounds read low 1.01 | S. cerevisiae deletion strains, locus YLR320W, strain mms22, active compounds read low 0.984 | S. cerevisiae deletion strains, locus YLR330W, strain CHS5, active compounds read low 1 | S. cerevisiae deletion strains, locus YLR342W, strain FKS1 (second series), active compounds read low 1 | S. cerevisiae deletion strains, locus YLR342W, strain FKS1, active compounds read low 0.994 | S. cerevisiae deletion strains, locus YLR357W, strain rsc2, active compounds read low 0.938 | S. cerevisiae deletion strains, locus YLR370C, strain arc18, active compounds read low 0.994 | S. cerevisiae deletion strains, locus YLR371W, strain rom2, active compounds read low 1.02 | S. cerevisiae deletion strains, locus YLR384C, strain iki3, active compounds read low 1 | S. cerevisiae deletion strains, locus YLR418C, strain cdc73, active compounds read low 1.01 | S. cerevisiae deletion strains, locus YML016C, strain PPZ1, active compounds read low 1.01 | S. cerevisiae deletion strains, locus YML032C, strain rad52, active compounds read low 1.02 | S. cerevisiae deletion strains, locus YML120C, strain ndi1, active compounds read low 1.03 | S. cerevisiae deletion strains, locus YML124C, strain tub3, active compounds read low 1.01 | S. cerevisiae deletion strains, locus YMR058W, strain fet3, active compounds read low 1.01 | S. cerevisiae deletion strains, locus YMR078C, strain ctf18, active compounds read low 1.01 | S. cerevisiae deletion strains, locus YMR125W, strain sto1, active compounds read low 0.991 | S. cerevisiae deletion strains, locus YMR129W, active compounds read low 1.01 | S. cerevisiae deletion strains, locus YMR205C, strain PFK2, active compounds read low 0.973 | S. cerevisiae deletion strains, locus YMR223W, strain ubp8, active compounds read low 1.02 | S. cerevisiae deletion strains, locus YMR231W, strain pep5, active compounds read low 0.988 | S. cerevisiae deletion strains, locus YMR263W, strain SAP30, active compounds read low 1.01 | S. cerevisiae deletion strains, locus YMR307W, strain GAS1, active compounds read low 1.02 | S. cerevisiae deletion strains, locus YNL067W, strain RPL9B, active compounds read low 1.01 | S. cerevisiae deletion strains, locus YNL071W, strain lat1, active compounds read low 1.01 | S. cerevisiae deletion strains, locus YNL128W, strain TEP1, active compounds read low 1.02 | S. cerevisiae deletion strains, locus YNL183C, strain NPR1, active compounds read low 0.973 | S. cerevisiae deletion strains, locus YNL209W, strain ssb2, active compounds read low 0.986 | S. cerevisiae deletion strains, locus YNL233W, strain BNI4, active compounds read low 1 | S. cerevisiae deletion strains, locus YNL248C, strain rpa49, active compounds read low 1.03 | S. cerevisiae deletion strains, locus YNL250W, strain rad50, active compounds read low 1.01 | S. cerevisiae deletion strains, locus YNL271C, strain bni1, active compounds read low 1.02 | S. cerevisiae deletion strains, locus YNL298W, strain CLA4, active compounds read low 1.04 | S. cerevisiae deletion strains, locus YNL307C, strain MCK1, active compounds read low 1.04 | S. cerevisiae deletion strains, locus YNL322C, strain KRE1 (second series), active compounds read low 0.963 | S. cerevisiae deletion strains, locus YNR049C, strain mso1, active compounds read low 1 | S. cerevisiae deletion strains, locus YNR052C, strain pop2, active compounds read low 1.01 | S. cerevisiae deletion strains, locus YOL006C, strain TOP1, active compounds read low 1.04 | S. cerevisiae deletion strains, locus YOL012C, strain htz1 0.639 | S. cerevisiae deletion strains, locus YOL147C, strain pex11, active compounds read low 1.01 | S. cerevisiae deletion strains, locus YOR001W, strain rrp6, active compounds read low 1 | S. cerevisiae deletion strains, locus YOR061W, strain CKA2, active compounds read low 1.01 | S. cerevisiae deletion strains, locus YOR069W, strain VPS5, active compounds read low 0.992 | S. cerevisiae deletion strains, locus YOR070C, strain gyp1, active compounds read low 0.963 | S. cerevisiae deletion strains, locus YOR080W, strain dia2, active compounds read low 0.997 | S. cerevisiae deletion strains, locus YOR083W, strain WHI5, active compounds read low 0.934 | S. cerevisiae deletion strains, locus YOR106W, strain vam3, active compounds read low 0.977 | S. cerevisiae deletion strains, locus YOR136W, strain idh2, active compounds read low 1.02 | S. cerevisiae deletion strains, locus YOR144C, strain elg1, active compounds read low 1.01 | S. cerevisiae deletion strains, locus YOR184W, strain ser1, active compounds read low 1.04 | S. cerevisiae deletion strains, locus YOR231W, strain MKK1, active compounds read low 1.04 | S. cerevisiae deletion strains, locus YOR265W, strain rbl2, active compounds read low 0.992 | S. cerevisiae deletion strains, locus YOR270C, strain vph1, active compounds read low 0.999 | S. cerevisiae deletion strains, locus YOR290C, strain snf2, active compounds read low 0.988 | S. cerevisiae deletion strains, locus YOR316C, strain cot1, active compounds read low 1.02 | S. cerevisiae deletion strains, locus YPL051W, strain arl3, active compounds read low 0.954 | S. cerevisiae deletion strains, locus YPL078C, strain atp4, active compounds read low 0.993 | S. cerevisiae deletion strains, locus YPL106C, strain sse1, active compounds read low 0.922 | S. cerevisiae deletion strains, locus YPL240C, strain hsp82, active compounds read low 0.994 | S. cerevisiae deletion strains, locus YPL241C, strain CIN2, active compounds read low 0.999 | S. cerevisiae deletion strains, locus YPL256C, strain CLN2, active compounds read low 1.05 | S. cerevisiae deletion strains, locus YPR119W, strain clb2, active compounds read low 1.02 | S. cerevisiae deletion strains, locus YPR141C, strain kar3, active compounds read low 1.01 | S. cerevisiae deletion strains, locus YPR163C, strain tif3, active compounds read low 1.02 | S. cerevisiae deletion strains, locus YPR167C, strain met16, active compounds read low 1.02 | S. cerevisiae deletion strains, strain wtn01, active compounds read low 1.01 | S. cerevisiae strains, strain wild type, active compounds read low 1
